Test results taken from PubChem BioAssay (NCI).
About 83,000 compounds went through this panel and 20% of them were active in at least one assay; those are over-represented in the sample as a whole.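 Step 1: grow cells in 96-well plates. Step 2: add test compound at a single concentration. Step 3: incubate 48 h. Step 4: record percent growth.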 A number with no mark means an inactive call. Calls of active or inactive are those of the source. How the source made its calls: active means growth percent below 10; inactive means the rest.

Key:
Assay in all cases: NCI-60 one-dose screen, 48 h (100 = growth as untreated, 0 = no growth, -100 = all killed)
Conditions in all cases: 10 µM
SR leukemia = test system: SR leukemia
RPMI-8226 leukemia = test system: RPMI-8226 leukemia
OVCAR-8 ovarian = test system: OVCAR-8 ovarian
OVCAR-5 ovarian = test system: OVCAR-5 ovarian
OVCAR-4 ovarian = test system: OVCAR-4 ovarian
SK-OV-3 ovarian = test system: SK-OV-3 ovarian
IGROV1 ovarian = test system: IGROV1 ovarian
OVCAR-3 ovarian = test system: OVCAR-3 ovarian
HS 578T breast = test system: HS 578T breast
NCI/ADR-RES ovarian = test system: NCI/ADR-RES ovarian
T-47D breast = test system: T-47D breast
BT-549 breast = test system: BT-549 breast
MDA-MB-435 melanoma = test system: MDA-MB-435 melanoma
SW-620 colon = test system: SW-620 colon
MCF7 breast = test system: MCF7 breast
HCT-116 colon = test system: HCT-116 colon
HCC-2998 colon = test system: HCC-2998 colon
KM12 colon = test system: KM12 colon

Question: Which results are given for `CCOC(=O)c1cc2c(n1Cc1ccccc1)-c1oncc1CC2`?
Answer: growth (SR leukemia): 13.1%; growth (RPMI-8226 leukemia): 67.1%; growth (OVCAR-8 ovarian): 97%; growth (OVCAR-5 ovarian): 97.4%; growth (OVCAR-4 ovarian): 105%; growth (SK-OV-3 ovarian): 92%; growth (IGROV1 ovarian): 42.4%; growth (OVCAR-3 ovarian): -0.497% (active); growth (HS 578T breast): 76.8%; growth (NCI/ADR-RES ovarian): 45.3%; growth (T-47D breast): 93.8%; growth (BT-549 breast): 92.7%; growth (MDA-MB-435 melanoma): -27.4% (active); growth (SW-620 colon): 32.9%; growth (MCF7 breast): 80.3%; growth (HCT-116 colon): 89%; growth (HCC-2998 colon): 83.6%; growth (KM12 colon): 31.4%

Question: Which growth (SR leukemia) does the source give for `CCCCCCCCCCCCCC[n+]1ccc(C)cc1` here?
Answer: Its growth is -38.2% (active).

Question: And the growth (RPMI-8226 leukemia)?
Answer: Its growth is -29.7% (active).

Question: And the growth (OVCAR-8 ovarian)?
Answer: Its growth is -19.1% (active).

Question: What about the growth (OVCAR-5 ovarian) of the same compound?
Answer: Its growth is 3.81% (active).

Question: And the growth (OVCAR-4 ovarian)?
Answer: The growth was 7.84% (active).

Question: What about the growth (SK-OV-3 ovarian) of the same compound?
Answer: Its growth is -24.2% (active).

Question: What about the growth (IGROV1 ovarian) of the same compound?
Answer: Its growth is -79.5% (active).

Question: And the growth (OVCAR-3 ovarian)?
Answer: Its growth is -57.2% (active).

Question: What about the growth (HS 578T breast) of the same compound?
Answer: Its growth is -22.6% (active).

Question: And the growth (NCI/ADR-RES ovarian)?
Answer: The growth was 66.6%.

Question: And the growth (T-47D breast)?
Answer: Its growth is 12.4%.

Question: What about the growth (BT-549 breast) of the same compound?
Answer: Its growth is -45% (active).

Question: And the growth (MDA-MB-435 melanoma)?
Answer: The growth was -64.8% (active).

Question: What about the growth (SW-620 colon) of the same compound?
Answer: Its growth is -3.73% (active).

Question: And the growth (MCF7 breast)?
Answer: Its growth is 0.934% (active).

Question: What about the growth (HCT-116 colon) of the same compound?
Answer: Its growth is 0.372% (active).

Question: And the growth (HCC-2998 colon)?
Answer: The growth was -69.7% (active).

Question: What about the growth (KM12 colon) of the same compound?
Answer: Its growth is -97.9% (active).

Question: With `COc1cccc2c1C(=O)c1c(O)c3c(c(O)c1C2=O)C[C@@](O)(C(=O)COC(=O)c1cccnc1)C[C@@H]3OC1CC(N)C(O)C(C)O1` (some centres undefined) as the compound, how does the growth (SR leukemia) read?
Answer: The growth was 3.07% (active).

Question: And the growth (RPMI-8226 leukemia)?
Answer: Its growth is -29% (active).

Question: And the growth (OVCAR-8 ovarian)?
Answer: Its growth is -15.8% (active).

Question: And the growth (OVCAR-5 ovarian)?
Answer: Its growth is 6.95% (active).

Question: What about the growth (OVCAR-4 ovarian) of the same compound?
Answer: Its growth is 0.907% (active).

Question: What about the growth (SK-OV-3 ovarian) of the same compound?
Answer: Its growth is 22.5%.

Question: What about the growth (IGROV1 ovarian) of the same compound?
Answer: Its growth is -12.4% (active).

Question: And the growth (OVCAR-3 ovarian)?
Answer: Its growth is -9.51% (active).

Question: What about the growth (HS 578T breast) of the same compound?
Answer: Its growth is -12.8% (active).

Question: And the growth (NCI/ADR-RES ovarian)?
Answer: Its growth is 57%.

Question: And the growth (T-47D breast)?
Answer: The growth was -2.37% (active).

Question: What about the growth (BT-549 breast) of the same compound?
Answer: Its growth is 5.42% (active).

Question: And the growth (MDA-MB-435 melanoma)?
Answer: The growth was -87.5% (active).

Question: And the growth (SW-620 colon)?
Answer: The growth was 3.34% (active).

Question: What about the growth (MCF7 breast) of the same compound?
Answer: The growth was 4.11% (active).

Question: What about the growth (HCT-116 colon) of the same compound?
Answer: Its growth is 6.26% (active).

Question: And the growth (HCC-2998 colon)?
Answer: The growth was -50.3% (active).

Question: And the growth (KM12 colon)?
Answer: Its growth is -0.352% (active).

Question: For `CC(=O)O[C@H]1CC[C@@]2(C)[C@@H](CC[C@@H]3[C@@H]2CC[C@]2(C)C=C(C=O)C[C@@H]32)C1`, which growth (SR leukemia) is on record?
Answer: Its growth is 2.16% (active).

Question: What about the growth (RPMI-8226 leukemia) of the same compound?
Answer: Its growth is 8.64% (active).

Question: And the growth (OVCAR-8 ovarian)?
Answer: Its growth is 24.9%.

Question: What about the growth (OVCAR-5 ovarian) of the same compound?
Answer: Its growth is 71.8%.

Question: And the growth (OVCAR-4 ovarian)?
Answer: Its growth is 70.4%.

Question: And the growth (SK-OV-3 ovarian)?
Answer: Its growth is 113%.

Question: And the growth (IGROV1 ovarian)?
Answer: Its growth is 60.2%.

Question: What about the growth (OVCAR-3 ovarian) of the same compound?
Answer: The growth was 57.8%.

Question: What about the growth (HS 578T breast) of the same compound?
Answer: The growth was 105%.

Question: And the growth (NCI/ADR-RES ovarian)?
Answer: Its growth is 70.5%.

Question: What about the growth (T-47D breast) of the same compound?
Answer: Its growth is 33.6%.

Question: And the growth (BT-549 breast)?
Answer: Its growth is 68.5%.

Question: And the growth (MDA-MB-435 melanoma)?
Answer: Its growth is 57.8%.

Question: And the growth (SW-620 colon)?
Answer: Its growth is 30.1%.

Question: What about the growth (MCF7 breast) of the same compound?
Answer: Its growth is 7.05% (active).

Question: What about the growth (HCT-116 colon) of the same compound?
Answer: Its growth is -19.3% (active).

Question: What about the growth (HCC-2998 colon) of the same compound?
Answer: Its growth is 92.5%.

Question: What about the growth (KM12 colon) of the same compound?
Answer: The growth was 107%.

Question: Which results are given for `CCOC(=O)c1c(Cl)c2c(n1Cc1cccc(OC)c1)-c1oncc1CC2`?
Answer: growth (SR leukemia): 8.61% (active); growth (RPMI-8226 leukemia): 35.4%; growth (OVCAR-8 ovarian): 37.4%; growth (OVCAR-5 ovarian): 74.3%; growth (OVCAR-4 ovarian): 56.7%; growth (SK-OV-3 ovarian): 17.2%; growth (IGROV1 ovarian): 23.5%; growth (OVCAR-3 ovarian): -34.9% (active); growth (HS 578T breast): -11.2% (active); growth (NCI/ADR-RES ovarian): 1.8% (active); growth (T-47D breast): 35.5%; growth (BT-549 breast): 21.7%; growth (MDA-MB-435 melanoma): -28% (active); growth (SW-620 colon): 34.5%; growth (MCF7 breast): 15.2%; growth (HCT-116 colon): 18.5%; growth (HCC-2998 colon): 39.8%; growth (KM12 colon): 25.9%

Question: For `CN1/C(=C\C(I)C(I)C2=[N+](C)c3ccccc3C2(C)C)C(C)(C)c2ccccc21` (centres undefined), which growth (SR leukemia) is on record?
Answer: Its growth is 8.27% (active).

Question: And the growth (RPMI-8226 leukemia)?
Answer: Its growth is -10.4% (active).

Question: What about the growth (OVCAR-8 ovarian) of the same compound?
Answer: The growth was 7.15% (active).

Question: And the growth (OVCAR-5 ovarian)?
Answer: Its growth is 24.9%.

Question: And the growth (OVCAR-4 ovarian)?
Answer: Its growth is 21.6%.

Question: What about the growth (SK-OV-3 ovarian) of the same compound?
Answer: Its growth is -8.39% (active).

Question: What about the growth (IGROV1 ovarian) of the same compound?
Answer: Its growth is 25%.

Question: What about the growth (OVCAR-3 ovarian) of the same compound?
Answer: Its growth is 13.3%.

Question: And the growth (HS 578T breast)?
Answer: The growth was 42.8%.

Question: And the growth (NCI/ADR-RES ovarian)?
Answer: The growth was 73%.

Question: What about the growth (T-47D breast) of the same compound?
Answer: Its growth is -0.299% (active).

Question: What about the growth (BT-549 breast) of the same compound?
Answer: The growth was 13.3%.

Question: And the growth (MDA-MB-435 melanoma)?
Answer: The growth was 11.8%.

Question: And the growth (SW-620 colon)?
Answer: The growth was 16.1%.

Question: And the growth (MCF7 breast)?
Answer: The growth was 4.83% (active).

Question: And the growth (HCT-116 colon)?
Answer: Its growth is 9.19% (active).

Question: And the growth (HCC-2998 colon)?
Answer: Its growth is 12.6%.

Question: And the growth (KM12 colon)?
Answer: Its growth is 13.2%.

Question: Which results are given for `COC(=O)[C@]12CC[C@@H](C)[C@H](C)[C@@H]1C1=CC[C@@H]3[C@@]4(C)CC(=O)[C@H](O)[C@@](C)(CO)[C@@H]4C(=O)C[C@@]3(C)[C@]1(C)CC2`?
Answer: growth (SR leukemia): -51.3% (active); growth (RPMI-8226 leukemia): -32.2% (active); growth (OVCAR-8 ovarian): -8.97% (active); growth (OVCAR-5 ovarian): 50.7%; growth (OVCAR-4 ovarian): 13.8%; growth (SK-OV-3 ovarian): 3.85% (active); growth (IGROV1 ovarian): -27.7% (active); growth (OVCAR-3 ovarian): -27.3% (active); growth (HS 578T breast): -1.78% (active); growth (NCI/ADR-RES ovarian): -24.3% (active); growth (T-47D breast): -15.8% (active); growth (BT-549 breast): -31.4% (active); growth (MDA-MB-435 melanoma): 11.4%; growth (SW-620 colon): 1.83% (active); growth (MCF7 breast): -13.4% (active); growth (HCT-116 colon): -43.1% (active); growth (HCC-2998 colon): -61.1% (active); growth (KM12 colon): -37.3% (active)

Question: Which growth (SR leukemia) does the source give for `CCN(CC)c1ccc(/C=C/C2=[N+](C)c3ccccc3C2(C)C)c(C)c1` here?
Answer: The growth was -14.6% (active).

Question: And the growth (RPMI-8226 leukemia)?
Answer: Its growth is -25.7% (active).

Question: What about the growth (OVCAR-8 ovarian) of the same compound?
Answer: Its growth is 8.1% (active).

Question: What about the growth (OVCAR-5 ovarian) of the same compound?
Answer: Its growth is 30.6%.

Question: And the growth (OVCAR-4 ovarian)?
Answer: Its growth is 18.4%.

Question: What about the growth (SK-OV-3 ovarian) of the same compound?
Answer: The growth was -6.99% (active).

Question: And the growth (IGROV1 ovarian)?
Answer: The growth was 31.8%.

Question: What about the growth (OVCAR-3 ovarian) of the same compound?
Answer: Its growth is 8.86% (active).

Question: And the growth (HS 578T breast)?
Answer: Its growth is 41.8%.

Question: And the growth (NCI/ADR-RES ovarian)?
Answer: The growth was 33.4%.

Question: And the growth (T-47D breast)?
Answer: Its growth is -0.932% (active).

Question: What about the growth (BT-549 breast) of the same compound?
Answer: Its growth is -13.2% (active).

Question: And the growth (MDA-MB-435 melanoma)?
Answer: Its growth is -13.7% (active).

Question: And the growth (SW-620 colon)?
Answer: The growth was 18.7%.

Question: What about the growth (MCF7 breast) of the same compound?
Answer: Its growth is 3.87% (active).

Question: What about the growth (HCT-116 colon) of the same compound?
Answer: The growth was 5.94% (active).

Question: What about the growth (HCC-2998 colon) of the same compound?
Answer: Its growth is 23.3%.

Question: And the growth (KM12 colon)?
Answer: The growth was -34.7% (active).
